Compound activity (PubChem BioAssay)
Only some compounds are listed: those with a hit (about 2.5% of all), similar ones and a draw of the others.
NPR1 activator: GC-A stimulated cGMP production enhancers – HEK293 GC-A cells, cGMP TR-FRET, EC30 ANP, primary screen. 0% at EC30 ANP, 100% saturating ANP. activation, % at 10 µM. actives 0.14% (n = 370,000). AID 1671463, 2021; in the data active = activation above about 40%
Dyrk1A ADPGlo: rat Dyrk1A kinase inhibitors, primary screen, biochemical, single point, plate reader | inhibition, % at 12.5 µM | Dual specificity tyrosine-phosphorylation-regulated kinase 1A (Rattus norvegicus), Q63470 | AID 504441, 2011 | ADP-Glo luminescence, NFATc1 peptide | actives 0.43% (n = 310,000); in the data active = inhibition above about 50%
HSF1 inh: HSF1 inhibitors in luciferase reporter cells, primary screen, cell-based, NIH3T3, luminescence | NIH3T3-HGL HSE-luciferase, MG132-induced, luminescence 8 h; hits give low values | actives 0.77% (n = 300,000) | AID 2098, 2009 | activity change, negative = inhibition, % at 7.5 µM (by protocol);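 active = more than half of replicate wells show activity change below -50%, luminescence cut by over half; inconclusive = some wells, but at most half, below -50%; inactive = no replicate well below -50%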;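 also: luciferase reports HSF-1 transcriptional activity via heat shock element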
HSF-1 act: HSF-1 activators, primary screen, NIH3T3-HGL cells, MG132 stress, luminescence, single point. NIH3T3-HGL HSF-1 luciferase reporter, 8 h; 100% = twice DMSO control signal. activation, % at 9 µM. actives 1.7% (n = 300,000). AID 504408, 2011;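 active = mean replicate activation of at least 50% with a set share of replicates each reaching 50%; inconclusive = only one of those two conditions met; inactive = mean below 50% and too few replicates reaching it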
NPR2 activator: human GC-B receptor activators, primary screen, HEK293 GC-B cells, cGMP TR-FRET, EC30 CNP; Atrial natriuretic peptide receptor 2 (Homo sapiens), P20594; 0% at EC30 CNP, 100% saturating CNP; activation, % at 10 µM; actives 0.11% (n = 370,000); AID 1920062, 2024;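 active = activation at 10 µM reaching about 35% in either raw or pattern-adjusted values, limit read from the data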
aDG glyco act: activators of alpha-DG glycosylation, primary screen, uHTS, Pro5-aDG cells, AlphaScreen; alpha-DG glycosylation AlphaScreen (IIH6); 0% Pro5, 100% B10-LARGE cell signal; activation, % at 10 µM; actives 0.22% (n = 360,000); AID 624168, 2012;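 active = activation of at least 8% versus controls, or a plate z-score of at least 8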;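 also: Pro5 are CHO cells carrying HIG-tagged alpha-DG that lacks glycosylation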
Numbers stand for hits; 0 = inactive; ? = inconclusive; - = no result given.

SMILES	NPR1 activator	Dyrk1A ADPGlo	HSF1 inh	HSF-1 act	NPR2 activator	aDG glyco act
CCOCCC(=O)Nc1ccc2c(c1)c(=O)n(C)n2-c1ccccc1F	0	-	-	-	0	0
CCOC(=O)c1c(-c2ccc(C)cc2)cn2ccccc12	0	0	0	78	0	0
Cc1ccsc1/C=N/NC(=O)c1sccc1C	0	0	0	64	0	0
CN(C)CC(C)(C)CNCc1cc(=O)oc2ccc3ccccc3c12	0	0	0	0	0	0
CN(CC(=O)Nc1cc(S(=O)(=O)N2CCCCCC2)ccc1Cl)Cc1ccc2c(c1)OCO2	0	0	-	-	0	0
Cc1cc2cc(CN(Cc3ccco3)C(=S)NCC3CCCO3)c(=O)[nH]c2cc1C (stereo unspecified)	0	0	0	70.2	0	0
Cn1c(=O)cc(SCC(=O)N2CCOCC2)c2ccc(Cl)cc21	0	0	0	97.8	0	0
CCOC(=O)c1c(C)oc2c1C(=O)c1ccccc1C2=O	0	0	0	0	0	9.7
Cn1cc(-c2nnc(-c3ccccc3)o2)c2ccccc21	0	0	0	65.5	0	0
BrC(/C=C\c1ccccc1)=N/Nc1nc(N2CCOCC2)nc(N2CCOCC2)n1	0	0	0	176	0	0
Fc1ccc(OCc2cc(-c3ccccc3)no2)cc1	0	0	0	51	0	0
Cc1ccccc1C1CCCN(C(=O)c2cc(COc3c(F)cccc3F)on2)C1 (stereo unspecified)	0	0	0	0	0	0
CC(C)(C)C(=O)COC(=O)c1cc(-c2ccncc2)nc2ccccc12	0	0	0	0	0	0
COc1ccc(CNc2cc(NCCCO)c([N+](=O)[O-])c3nonc23)cc1	0	0	0	0	0	0
Cc1ccc2oc(=O)cc(/C=C/c3ccccc3)c2c1	0	0	0	0	0	0
O=C(O)c1ccc(Nc2cnc3ccccc3n2)cc1	0	0	0	0	0	0
Cc1cccc(NC(=S)NCc2ccccn2)c1	0	0	0	0	0	0
Nc1ncnc2sc3c(c12)CCNC3	0	0	0	0	0	0
COC(=O)c1sc(NC(=O)COc2ccccc2C)nc1C	0	0	0	57	0	0
O=C(/C(=C\c1ccccc1)c1nc2ccccc2[nH]1)c1ccc(Cl)cc1	0	0	0	0	0	0
CCC1(O)C(=O)OCc2c1cc1n(c2=O)Cc2cc3cc(O)ccc3nc2-1 (stereo unspecified)	56	0	-	-	0	0
CC(C)(C)Cc1nnc(NS(=O)(=O)c2ccc(F)cc2)s1	0	0	-52.9	0	0	0
CCN1C(=O)/C(=C\N2CCCCCC2)SC1=S	0	0	0	67	0	0
Cc1ccc(C(=O)NC(=C(Cl)Cl)S(=O)(=O)c2ccccc2)cc1	0	0	0	113	0	0
CCOC(=O)c1sc(NC(C)=O)cc1C	0	0	0	0	0	0
SMILES	NPR1 activator	Dyrk1A ADPGlo	HSF1 inh	HSF-1 act	NPR2 activator	aDG glyco act
COc1cc(/C=C(\C#N)c2nc3ccccc3[nH]2)ccc1Oc1ccc([N+](=O)[O-])cn1	0	0	0	62	0	0
O=C(NCCc1ccccc1)c1nc2nc(-c3cccs3)cc(C(F)(F)F)n2n1	0	0	0	0	0	0
CCOC(=O)c1cnc2ccc(C)cc2c1Sc1ccccc1	0	0	0	0	0	0
Cc1ccc(-n2nc3c(=S)[nH]nc(C)c3c2C)cc1	41	0	0	0	0	0
Cc1ccc(C(=O)c2cc3ccccc3o2)cc1[N+](=O)[O-]	0	0	0	64	0	0
c1ccc(-c2csc(-c3ccncc3)n2)cc1	0	0	0	0	0	0
Cc1cc(NC(=S)N(Cc2ccc(Br)cc2)Cc2ccc(C(=O)O)cc2)ccc1Cl	0	0	0	58.2	0	0
CNC(=S)NNC(=O)COc1ccccc1C	0	0	0	57	0	0
COCCn1c(C)cc(C(=O)CN2C(=O)C(=O)N(CCC3=CCCCC3)C2=O)c1C	0	-	-	-	0	0
CCCOC1CCCN(C(=O)c2cc(COc3c(F)cccc3F)on2)C1 (stereo unspecified)	0	0	0	58	0	0
CCOC(=O)CS(=O)(=O)c1nc(-c2ccc(F)cc2)cc(C(F)(F)F)n1	-	0	0	88	-	0
CCOc1ccccc1-c1nc(-c2ccc(C)nc2OC)no1	0	0	0	62	0	0
COc1ccc2sc(N(CCCN(C)C)C(=O)c3nc4ccccc4s3)nc2c1	0	0	0	0	0	0
COc1ccc(C=C(c2nc3ccccc3s2)c2nc3ccccc3s2)cc1O	0	0	0	132	0	0
C=C1C(=O)O[C@@H]2C[C@@H](C)[C@@H]3C=CC(=O)[C@@]3(C)[C@@H](OC(C)=O)[C@H]12	0	-	-85.6	0	0	-
NC(=O)c1ccsc1NC(=O)CSc1ccccc1F	0	0	0	58	0	0
CCOc1ccccc1CNCCN1CCOCC1	0	0	0	58	0	0
Cc1ccc(S(=O)(=O)CC(=O)N(CCCN2CCOCC2)c2nc3c(F)cccc3s2)cc1	0	0	0	0	0	0
Cc1cccc(C)c1NC(=O)CN(C)C(=O)c1cc([N+](=O)[O-])ccc1N1CCOCC1	0	0	0	0	0	0
COc1cccc(-c2nn(C)c3sc(C(=O)Nc4ccc5c(c4)OCCO5)cc23)c1	-	0	0	55	-	0
O=C(CCS(=O)(=O)c1ccccc1)N(CCCN1CCOCC1)c1nc2c(F)cccc2s1	0	-	0	161	0	0
Cc1cc(C)c2[nH]c(=O)c(CN(Cc3ccco3)C(=S)NCC3CCCO3)cc2c1 (stereo unspecified)	0	0	0	70.3	0	0
COc1ccc(CNC(=O)CN(C(=O)c2cc3sccc3n2C)C2CCCC2)cc1	0	0	0	0	0	0
CC(=O)c1ccc(NC(=O)CSc2nc(Nc3ccccc3)nc(N3CCOCC3)n2)cc1	0	0	0	0	0	0
